Our source for the morphology score values is the supplement of paper PMC13380429.

The test system of this assay is Vero E6 infected with SARS-CoV-2. As to the kind of experiment: morphology score (similarity to uninfected cells); higher = more like uninfected cells. The conditions noted are these: 24 h.
On to `CC(=O)CC(c1ccccc1)c1c(O)c2ccccc2oc1=O` (stereo not given) [warfarin] (10 µM), for which the morphology score was -0.0329.

In turn, `Cc1ccc(CNc2ncnc3ccc(-c4ccc(CO)o4)cc23)o1` (10 µM) came in with a morphology score of 0.497.

In turn, `O=C(O)Cc1cccc(OCCCN(Cc2cccc(C(F)(F)F)c2Cl)CC(c2ccccc2)c2ccccc2)c1` (10 µM) returned a morphology score of 0.267.

In the case of `CCCCCCCCCCCCCCCC(=O)O[C@@H]1[C@@H](O)[C@@H](O)[C@@H]([C@H](NC(=O)[C@@H]2C[C@@H](CCC)CN2C)[C@H](C)Cl)O[C@@H]1SC` [clindamycin-palmitate] (10 µM), the morphology score came out at 0.0793.

On to `CS(=O)(=O)c1ccc(-c2cc(Br)sc2-c2ccc(F)cc2)cc1` (10 µM), for which the morphology score worked out at 0.0351.

In the case of `CS(=O)(=O)Nc1c(O)ccc2c1CCC[C@H]2C1=NCCN1` (10 µM), the morphology score came out at 0.0346.

Turning to `Cc1cc(OCCCS(C)(=O)=O)cc(C)c1-c1cccc(COc2ccc3c(c2)OC[C@H]3CC(=O)O)c1` (10 µM), the morphology score worked out at 0.0278.

Consider `NC(=O)OCC(O)COc1ccc(Cl)cc1` (stereo not given) [chlorphensin-carbamate] (10 µM), for which the morphology score was -0.0129.

Compound `NC(=O)NC1NC(=O)NC1=O` (stereo not given) [allantoin] (10 µM) yielded a morphology score of -0.0426.

`O=C1NC(=O)/C(=C/c2ccc3c(c2)OC(F)(F)O3)S1` (10 µM) gave a morphology score of -0.0969.

The compound `Cc1ccc(-c2nc3ccc(C)cn3c2CC(=O)N(C)C)cc1` (10 µM) displayed a morphology score of 0.137.

`CC(C)(C#N)c1ccc(N2C(=O)OCc3cnc4ccc(-c5cnc6ccccc6c5)cc4c32)cc1` (10 µM): the morphology score turned out to be 0.22.

Regarding `CN(CCOP(=O)(O)O)C(=N)N` [creatinol-phosphate] (10 µM), the morphology score stood at 0.077.

`OCc1cncc(F)c1` [5-fluoro-3-pyridyl-methanol] (10 µM): the morphology score turned out to be 0.135.

In turn, `CCCN1CCN(c2ccc(C(=O)NC3(C(=O)NCC#N)CCCCC3)cc2)CC1` [balicatib] (10 µM) yielded a morphology score of 0.59.

In the case of `Nc1nc(OCc2cc(Br)cs2)c2[nH]cnc2n1` [lomeguatrib] (10 µM), the morphology score worked out at 0.19.

On to `CC[N+](CC)(CC)CCOc1cccc(OCC[N+](CC)(CC)CC)c1OCC[N+](CC)(CC)CC` [gallamine-triethiodide] (10 µM), for which the morphology score is -0.128.

Take `Cc1c(-c2ccc(-c3ccccc3F)cc2)nc2ccc(F)cc2c1C(=O)O` [brequinar] (10 µM): the morphology score was found to be 0.115.

With `CCOc1cc2ncc(C#N)c(Nc3ccc(F)c(Cl)c3)c2cc1NC(=O)/C=C/CN(C)C` [pelitinib] (10 µM), the morphology score was -0.188.

As for `NCCCC[C@H](NC(=O)[C@@H]1CCCN1C(=O)[C@@H]1CSSC[C@H](N)C(=O)N[C@@H](Cc2ccc(O)cc2)C(=O)N[C@@H](Cc2ccccc2)C(=O)N[C@@H](CCC(N)=O)C(=O)N[C@@H](CC(N)=O)C(=O)N1)C(=O)NCC(N)=O` [lypressin] (10 µM), the morphology score stood at 0.164.

With `N[C@@H](CCNCc1ccc(Cl)cc1)C(=O)N1CCCCC1` (10 µM), the morphology score is -0.159.

The compound `COc1cc2ncnc(Nc3ccc(Cl)cc3F)c2cc1OC` (10 µM) came in with a morphology score of -0.174.

Compound `CCc1cc(/C(C)=N/OCc2ccc(C3CCCCC3)c(C(F)(F)F)c2)ccc1CN1CC(C(=O)O)C1` [siponimod] (10 µM) yielded a morphology score of 0.0973.

`Nc1ccc(/N=N/c2ccccc2)c(N)n1` [phenazopyridine] (10 µM): the morphology score was 0.34.

Turning to `O=C(CCc1ccc(O)cc1)c1c(O)cc(O)cc1O[C@@H]1O[C@H](CO)[C@@H](O)[C@H](O)[C@H]1O` [phlorizin] (10 µM), the morphology score was determined as 0.166.

In turn, `Oc1c(Cl)cc(Cl)c2cccnc12` [chloroxine] (10 µM) gave a morphology score of -0.0551.

`Nc1nnc(-c2cccc(Cl)c2Cl)c(N)n1` [lamotrigine] (10 µM) yielded a morphology score of 0.0194.

With `CCC(C(=O)O)c1ccc(CC(C)C)cc1` (stereo not given) [butibufen] (10 µM), the morphology score amounted to 0.268.

For the compound `COc1cc2ncnc(Nc3cccc(Br)c3)c2cc1OC` (10 µM), the morphology score was -0.238.

In turn, `O=C(Nc1cc(Oc2cc(F)c(NC(=O)C3(C(=O)Nc4ccc(F)cc4)CC3)cc2F)ccn1)C1CC1` [altiratinib] (10 µM) returned a morphology score of 0.122.

`CCCOc1ccc2c(c1)CC[C@@H]1[C@@H]2CC[C@]2(C)[C@@H](OC)CC[C@@H]12` [promestriene] (10 µM) showed a morphology score of 0.169.

As to `CC(C)n1nc(-c2ccc3oc(N)nc3c2)c2c(N)ncnc21` (0.833333 µM), the morphology score is -0.0142.

For the compound `c1cnc(N2CCN(Cc3ccc4c(c3)OCO4)CC2)nc1` [piribedil] (10 µM), the morphology score is 0.0979.

In the case of `CCCCN(CCCC)CC(O)c1cc(Cl)cc2c1-c1ccc(Cl)cc1/C2=C/c1ccc(Cl)cc1` (stereo not given) [lumefantrine] (10 µM), the morphology score is 0.15.

Regarding `COc1cc(SC)ccc1C(=O)N1CCC(Cc2ccccc2)CC1` (10 µM), the morphology score is 0.0267.

On to `CCCCN1CCCC1CNC(=O)c1cc(C#N)c2ccccc2c1OC` (stereo not given) [nafadotride] (10 µM), for which the morphology score stood at 0.327.

With `O=C(O)CC[C@H]1CC[C@@](c2cc(F)ccc2F)(S(=O)(=O)c2ccc(Cl)cc2)CC1` (10 µM), the morphology score was 0.0148.

In the case of `C[C@@H](O[C@H]1OCCN(Cc2nn[nH]c2CN(C)C)[C@H]1c1ccc(F)cc1)c1cc(C(F)(F)F)cc(C(F)(F)F)c1` (10 µM), the morphology score came out at 0.43.

In turn, `CCOP(=S)(OCC)Oc1ccc2c(C)c(Cl)c(=O)oc2c1` [coumophos] (10 µM) showed a morphology score of -0.0715.

Compound `COc1cc2ncnc(Nc3ccc(Oc4ccccc4)cc3)c2cc1OC` [SRC-kinase-inhibitor-I] (0.833333 µM) showed a morphology score of 0.0162.
